# Results: PMC4336329 (PLoS ONE, 2015)
# In all, about 310,000 compounds went through this assay and about 14,000 (4.5%) showed an effect of 50% or more. The effect is printed as a negative number. The sample as a whole holds a higher share of strong results than the screen did.
# Biological target: human ether-à-go-go-related gene (hERG) potassium channel (human, UniProt Q12809)
# Experiment: primary screen, population patch clamp on CHO cells stably expressing hERG; higher = less effect of the substance
# 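Further: peak tail current of the secondary pulse compared with the same well before compound.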
# Chain of human ether-à-go-go-related gene (hERG) potassium channel (Q12809 whole entry, looked up): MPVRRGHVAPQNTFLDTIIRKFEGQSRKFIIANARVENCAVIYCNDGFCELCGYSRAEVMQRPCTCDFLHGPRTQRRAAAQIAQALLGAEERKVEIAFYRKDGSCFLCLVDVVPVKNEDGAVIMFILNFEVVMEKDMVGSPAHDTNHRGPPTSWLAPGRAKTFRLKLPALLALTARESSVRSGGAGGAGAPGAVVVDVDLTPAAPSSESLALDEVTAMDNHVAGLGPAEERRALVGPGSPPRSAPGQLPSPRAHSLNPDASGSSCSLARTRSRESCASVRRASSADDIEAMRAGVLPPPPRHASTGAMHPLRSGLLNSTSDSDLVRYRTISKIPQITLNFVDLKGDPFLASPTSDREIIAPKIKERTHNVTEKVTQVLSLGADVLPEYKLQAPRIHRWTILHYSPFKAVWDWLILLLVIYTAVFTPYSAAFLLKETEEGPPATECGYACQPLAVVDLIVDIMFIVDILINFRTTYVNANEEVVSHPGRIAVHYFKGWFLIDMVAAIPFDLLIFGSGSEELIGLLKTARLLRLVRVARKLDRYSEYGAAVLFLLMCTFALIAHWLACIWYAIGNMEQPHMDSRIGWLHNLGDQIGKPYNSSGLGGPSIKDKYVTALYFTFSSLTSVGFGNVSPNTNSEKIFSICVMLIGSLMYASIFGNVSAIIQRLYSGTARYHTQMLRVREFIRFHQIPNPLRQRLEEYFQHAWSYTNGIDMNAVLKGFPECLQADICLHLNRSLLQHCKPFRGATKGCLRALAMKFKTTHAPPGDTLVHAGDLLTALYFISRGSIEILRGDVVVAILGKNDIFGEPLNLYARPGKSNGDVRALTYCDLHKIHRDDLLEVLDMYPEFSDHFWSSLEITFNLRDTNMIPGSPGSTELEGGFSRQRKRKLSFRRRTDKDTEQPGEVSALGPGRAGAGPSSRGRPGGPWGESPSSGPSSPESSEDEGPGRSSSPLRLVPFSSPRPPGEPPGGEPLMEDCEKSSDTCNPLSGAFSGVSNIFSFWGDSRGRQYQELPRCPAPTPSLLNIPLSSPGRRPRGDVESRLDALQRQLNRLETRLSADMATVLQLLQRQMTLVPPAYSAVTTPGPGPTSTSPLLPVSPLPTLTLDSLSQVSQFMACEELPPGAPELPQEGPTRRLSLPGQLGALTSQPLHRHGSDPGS
row,SMILES,"hERG current change (%, negative = inhibition) at 10uM"
1,CCN(CC)C(=O)Oc1ccc2c(=O)c(-c3ccc(OC)cc3)c(C)oc2c1,-35.8%
2,CCN(CC)CCNC(=O)c1ccc(NC(=O)c2ccc(F)cc2)cc1,-43.6%
3,COc1cccc(CN(CC(=O)NCc2ccco2)C(=O)CNS(=O)(=O)c2ccccc2)c1,-53.1%
4,CCOC(=O)/C=C/C(=O)Nc1ccc(S(=O)(=O)N(C)c2ccccc2)cc1,-2.23%
5,O=C(NCC1CCCO1)c1cccc2ccccc12 (centres unmarked),21.2%
6,O=C(Nc1ccc(S(=O)(=O)NC2=NCCCCC2)cc1)c1ccco1,2.7%
7,Cc1ccc(-c2n[nH]c(=O)c3ccccc23)cc1N,5.75%
8,Cc1nnc(SCC(=O)Nc2cc(S(C)(=O)=O)ccc2Cl)n1Cc1ccccc1,6.22%
9,Cc1cc(C)cc(-n2ncc3c2CCCC3NC(=O)c2csnn2)c1 (centres unmarked),-110%
10,CC(C)N(Cc1nccn1C)C(=O)c1cc(COc2ccc(-n3cncn3)cc2)on1,-51.5%
11,CC(C)N1CCc2c(sc(NC(=O)Cc3ccccc3)c2C#N)C1.Cl,-16%
12,O=C(O)COCC(=O)N1CCc2c([nH]c3ccccc23)C1C(F)(F)F (centres unmarked),2.14%
13,CCOC(=O)N1CCN(C(=O)c2cc3cc(Br)ccc3oc2=O)CC1,-17.7%
14,CCN1CCCC1Cn1cnc2c([nH]c3cccc(Cl)c32)c1=O (centres unmarked),-67.2%
15,O=C(NCc1ccco1)C12CN(Cc3ccccc3)CC1C(c1cccc([N+](=O)[O-])c1)=NO2 (centres unmarked),-46.6%
16,OCCC1CN(Cc2ccc(-n3cccn3)cc2)CCN1Cc1ccccc1 (centres unmarked),-59.8%
17,CCc1ccc(N(CC(=O)NC2CCCCC2)C(=O)CNC(=O)c2ccco2)cc1,-13.6%
18,COc1ccc(C(C)=O)cc1COC(=O)c1ccc(N)c([N+](=O)[O-])c1,35.1%
19,Cc1cccc(NCc2nc3ccccc3n2Cc2ccccc2)c1,-13.1%
20,COc1ccc(OC)c(C2/C(=C(/O)c3ccc(C)cc3)C(=O)C(=O)N2Cc2ccco2)c1 (centres unmarked),-7.22%
21,COc1ccc(Nc2nc(N)nc(COc3ccc(OC)cc3)n2)cc1,4.75%

row,SMILES,"hERG current change (%, negative = inhibition) at 10uM"
1,Cc1nn(C)c(C)c1NC(=O)CSc1nnc(C)n1-c1ccccc1,-0.523%
2,CCN(CC)S(=O)(=O)c1ccc(-c2nnc(SCC(N)=O)n2CC)cc1,35.8%
3,O=C(c1ccc2c(c1)N(Cc1ccccc1)CCS2)N1CCCCC1,-32.9%
4,O=C(c1ccc(C(F)(F)F)cc1)C1CCCN(C(=O)c2csnn2)C1 (centres unmarked),-22.6%
5,CN(CCc1ccccn1)C1CC(=O)N(c2ccc(Cl)cc2)C1=O (centres unmarked),6.39%
6,CCOc1ccc(N2C(=O)CC(N3CCN(C(=O)c4ccco4)CC3)C2=O)cc1 (centres unmarked),-9.91%
7,C/C(=N\NC(=O)c1ccc2c(c1)OCO2)c1ccc(O)cc1,13.1%
8,CC1CCN(C(=O)c2nc[nH]c2C(=O)OCCNC(=O)OC(C)(C)C)CC1,4.23%
9,COc1ccc(C2Nc3ccccc3C(=O)N2Cc2ccccc2)cc1Cn1nnc2ccccc21 (centres unmarked),-25.1%
10,COCCOc1cc(N)c(Cl)cc1Cl,15.5%
11,O=C(NCCc1nc2ccccc2[nH]1)/C(=C/c1ccc2c(c1)OCO2)NC(=O)c1ccc(Cl)cc1Cl,-76.3%
12,CCCCCCc1ccc(N2C[C@H](CCCCC)[C@@H](CC(=O)NCc3ccc(OC)cc3)C2=O)cc1,-16.6%
13,CS/C(=N\NC(N)=O)c1ccccc1,-8.24%
14,COc1cc(/C=N/Nc2ccc([N+](=O)[O-])cc2S(=O)(=O)N2CCOCC2)cc(OC)c1OC,-3.33%
15,O=C(CN1C(=O)S/C(=C\c2ccccc2)C1=O)NCCCn1ccnc1,-23.4%
16,Cn1c(=O)c2c(nc(N3CCN(c4ccc([N+](=O)[O-])cc4)CC3)n2C)n(C)c1=O,-76.2%
17,O=C(c1ccc(CN2CCOCC2)cc1)N1CCN(Cc2ccccc2)CC1,15.4%
18,Cc1ccc(C2=NOC(C)(c3nnc(Cc4ccccc4)o3)C2)cc1 (centres unmarked),-15.2%
19,CCc1ccccc1OCC(=O)OCC(=O)Nc1cc(C)on1,-2.74%
20,O=C(NC1CCC(O)CC1)c1ccc(-c2ccc(Cl)cc2)o1 (centres unmarked),-21.8%
